# PubChem BioAssay (NCI)
# About 79,000 compounds went through this panel and 15% of them were active in at least one assay; those are over-represented in the sample as a whole. Values without a mark were called inactive. Activity calls are given as the source filed them. Rule as the data show it: active = growth inhibition above about 70%; inactive = the rest.
# How the values were obtained:
# [1] = NCI Yeast Anticancer Drug Screen. Data for the rad50 strain (AID 155);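 also: 0% = growth of vehicle-only cultures of the same strain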; conditions: S. cerevisiae rad50 strain growth inhibition, active compounds read high
# Procedure, shortened: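 Growth of the mutant yeast was measured after compound exposure and referenced to vehicle-treated cultures.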
# [2] = NCI Yeast Anticancer Drug Screen. Data for the mec2-1 strain (AID 157); conditions: S. cerevisiae mec2-1 strain, active compounds read high
# Procedure, shortened: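 Test agents were screened against the mec2-1 yeast strain, with defined DNA repair or cell cycle alteration. Growth was scored as inhibition against vehicle-only controls.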
# [3] = NCI Yeast Anticancer Drug Screen. Data for the sgs1 mgt1 strain (AID 161);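 also: 0% = growth of cultures given vehicle only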; conditions: S. cerevisiae sgs1 mgt1 strain, active compounds read high
# Procedure, shortened: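 Mutant yeast exposed to compound; growth scored against vehicle-only wells.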
# [4] = NCI Yeast Anticancer Drug Screen. Data for the cln2 rad14 strain (AID 165);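 also: 0% = growth equal to vehicle treated cultures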; conditions: S. cerevisiae cln2 rad14 strain, active compounds read high
# Procedure, shortened: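 Growth of compound-exposed yeast (cln2 rad14 genotype) measured and expressed as inhibition relative to vehicle.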
# [5] = NCI Yeast Anticancer Drug Screen. Data for the bub3 strain (AID 167); conditions: S. cerevisiae bub3 mutant strain, active compounds read high
# Procedure, shortened: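 Whole-cell yeast assay. The mutant strain was incubated with compounds, and growth inhibition was determined by comparison with vehicle-treated cells.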
# [6] = NCI Yeast Anticancer Drug Screen. Data for the mlh1 rad18 strain (AID 175); conditions: S. cerevisiae mlh1 rad18 strain growth inhibition, active compounds read high
# Procedure, shortened: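 In this whole-cell yeast screen, a strain with altered DNA damage repair is challenged with compound, and its growth is measured against matched vehicle-treated controls.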
# [7] = at 5.0 µM (retest, dose inferred, filed as 0.5)
# [8] = at 50.0 µM (retest, dose inferred, filed as 5.0)
Compound,"growth inhibition [1, 7] [%]","growth inhibition [1, 8]",growth inhibition ([1]; at 50.0 µM),"growth inhibition [2, 7] [%]","growth inhibition [2, 8]",growth inhibition ([2]; at 50.0 µM),"growth inhibition [3, 7] [%]","growth inhibition [3, 8]",growth inhibition ([3]; at 50.0 µM),"growth inhibition [4, 7] [%]","growth inhibition [4, 8]",growth inhibition ([4]; at 50.0 µM),"growth inhibition [5, 7] [%]","growth inhibition [5, 8]",growth inhibition ([5]; at 50.0 µM),"growth inhibition [6, 7]","growth inhibition [6, 8]",growth inhibition ([6]; at 50.0 µM)
Fc1ccc(C2(CCCN3CCc4[nH]c5cc(F)ccc5c4C3)OCCO2)cc1,31,97% (active),70.2% (active),27,98% (active),79% (active),25,99% (active),84.5% (active),18,96% (active),83.3% (active),24,98% (active),39.5%,29%,99% (active),91% (active)
COC(=O)c1ccc(C)cc1C1CN=NC12Cc1cccc(C)c1C2=O (stereo not drawn),1,9%,26.8%,-1,10%,24.9%,16,22%,8.65%,5,10%,83.5% (active),-2,23%,41.8%,-1%,6%,2.55%
O=C(c1ccccc1)c1cccc2ccccc12,5,29%,56.2%,-5,-2%,43%,-2,30%,52.2%,-2,-24%,-14.3%,16,27%,49.7%,-1%,14%,88.2% (active)
Cc1[nH]nc(C(=O)N/N=C/c2ccccc2Cl)c1N=NN(C)C,41,91% (active),92.5% (active),50,93% (active),92.4% (active),33,94% (active),91.9% (active),5,93% (active),93.7% (active),12,88% (active),89.7% (active),72% (active),94% (active),95.3% (active)
Cc1cc(O)c(O)cc1C/C=C/c1ccccc1,-1,92% (active),53.2%,1,97% (active),26.7%,5,97% (active),51.5%,-5,82% (active),42.5%,0,96% (active),53.2%,-10%,96% (active),40.6%
CC1CC(OC(=O)Nc2ccccc2)CC(C)(C)C1 (stereo not drawn),-33,76% (active),78.8% (active),9,74% (active),80.6% (active),-6,87% (active),91.5% (active),4,81% (active),66.8%,10,83% (active),90.3% (active),4%,87% (active),85.6% (active)
